Compounds without any hit were thinned out: in the full panel of roughly 83,000, 20% have a hit.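 48-hour exposure, single concentration, 96-well plates; percent growth endpoint where 0 means no net growth. Active: below 10.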 Unmarked numbers belong to inactive results. Activity calls are given as the source filed them.

The test system of the first assay is SW-620 colon. The experiment in a line: NCI-60 one-dose screen, 48 h (100 = growth as untreated, 0 = no growth, -100 = all killed). The settings on record: 10 µM.
As for `C=C(C)[C@@H]1CC[C@]2(C(=O)OC)CC[C@]3(C)[C@H](CC[C@@H]4[C@@]5(C)CC[C@H](N)C(C)(C)[C@@H]5CC[C@]43C)[C@@H]12`, the growth is -75.6% (active). For the compound `CS(=O)(=O)Nc1ccc(-c2ccc3c(c2)ncn3-c2ccc(NC(=O)Nc3ccc(Br)cc3)cc2)cc1`, the growth was 1.27% (active).

As to `CCCS(=O)(=O)c1oc(-c2ccc(F)cc2)nc1S(=O)(=O)c1ccc(F)cc1`, the growth was -77.6% (active). As to `CC(C)CCSc1nc(NC2CC2)c(C#N)c(-c2ccc(C(C)C)cc2)n1`, the growth was 114%. Same read-out and setting: in the case of `Cc1ccc(-c2nc3ccc(C(=O)N=Nc4c(O)[nH]c5ccc([N+](=O)[O-])cc45)cc3[nH]2)cc1` it was 42.2%.

The test system of the next assay is MCF7 breast. The description is as above. The note with it: 10 µM.
With `CN1CCN(c2ccc(Nc3nc(N4CCN(S(=O)(=O)c5ccc(F)cc5)CC4)c4sccc4n3)cc2)CC1`, the growth is -77.6% (active).

As for `CCCCCc1ccc(S(=O)(=O)Nc2cc(-c3csc(N(C)C(C)=O)n3)ccc2N2CCN(C)CC2)cc1`, the growth was 4.08% (active).

For `CN1CCN(c2ccc(Nc3nc(NCCCNC(=O)C4CCCCC4)c4sccc4n3)cc2)CC1`, the growth is 23.1%. In the case of `N[C@@H](CSSC[C@H](N)C(=O)Nc1ccc(OCC2CCCC2)cc1)C(=O)Nc1ccc(OCC2CCCC2)cc1`, the growth was -73% (active). `COc1ccc2nc(Cl)c(-c3cc(-c4ccccc4)nc(=O)[nH]3)cc2c1`: the growth was 10.2%. The same measure, in the same setting: the figure for `O=C(Nc1ccc(OCc2ccccc2)cc1)Nc1ccc(Cl)c(C(F)(F)F)c1` is 2.34% (active). Turning to `COc1ccc2[nH]c(O)c(N=NC(=O)COc3ccc(NC(=O)Nc4ccc(Cl)cc4)cc3)c2c1`, the growth is 1.75% (active). Same read-out and setting: in the case of `Cc1cc2c(c(O)c1Br)-c1ncoc1C(=O)[C@]1(C)CC[C@H](C(C)C)[C@H]21` it was 10.1%; in that of `CCN1CCN(c2ccc(NC(=O)Nc3ccc4c(c3F)CCN4c3ccnc(C(=O)NC)c3)cc2C(F)(F)F)CC1`, -77.9% (active); in that of `O=C1Nc2ccc(F)cc2/C1=C/c1cccc(OCc2ccccc2)c1`, 3.46% (active).

In the case of `Cc1ccc(NC(=O)c2ccc(-n3c(=O)[nH]c4ccccc4c3=O)cc2)cc1`, the growth was 87.5%. On the same count and under the same terms, the figure for `O=C(Nc1ccncc1)c1ccc(-n2c(=O)[nH]c3ccccc3c2=O)cc1` is 92.3%; for `Cc1ccc(-c2cc(-c3cc4ccccc4nc3Cl)[nH]c(=S)n2)cc1` it is 47.5%. With `O=C(c1ccc(Cl)cc1)C1[C@H](c2ccc(Br)cc2)[C@@H](c2ccccc2)NC12C(=O)Nc1ccc(Cl)cc12` (some centres undefined), the growth was -39.7% (active).

As to `O=C(O)CCCCCCCCCCN1C(=O)/C(=C/c2cnc(-c3ccc(Cl)cc3)s2)SC1=S`, the growth is 27.1%.

Turning to `CN1CCN(c2ccc(Nc3nc(N4CCN(S(=O)(=O)c5ccc(Cl)cc5)CC4)c4sccc4n3)cc2)CC1`, the growth is -83.5% (active). On the same count and under the same terms, in the case of `CN1CCN(c2ccc(C(=O)/C=C/c3cc(Br)ccc3F)cc2)CC1` it was 2.37% (active); in that of `O=c1nc(-c2ccccc2)cc(-c2cc3ccccc3nc2Cl)[nH]1`, 4.69% (active). Consider `CC1=C2C(=C[C@@](C)(CO)[C@@H]2O)/C(=N\N)[C@](C)(O)C12CC2`, for which the growth is -6.87% (active). As to `O=C(c1ccc(O)cc1)C1[C@H](c2ccc(Br)cc2)[C@@H](c2ccccc2)NC12C(=O)Nc1ccc(Br)cc12` (some centres undefined), the growth was -18% (active). Still for that read-out and setting: in the case of `COc1ccc(C=CC(=O)c2ccc(-n3c(C)nc4c(cnn4-c4ccccc4)c3=O)cc2)cc1` it was 8.3% (active). Same read-out and setting: in the case of `O=C(c1ccc(O)cc1)C1[C@H](c2ccccc2Br)[C@@H](c2ccccc2)NC12C(=O)Nc1ccc(Cl)cc12` (some centres undefined) it was -17.2% (active); in that of `O=C(c1ccccc1)n1ccc(-c2cc3cc(Br)ccc3oc2=O)n1`, -8.53% (active). The same measure, in the same setting: in the case of `C#Cc1ccc(S(=O)(=O)Nc2cccc(-c3csc(NC(C)=O)n3)c2)cc1` it was 64.5%; in that of `O=C(N/N=C/c1ccc(-c2cccc([N+](=O)[O-])c2)o1)c1[nH]c2ccc(Br)cc2c1-c1ccccc1`, 1.16% (active). In the case of `O=C(Nc1nc2ccc([N+](=O)[O-])cc2s1)Nc1cc(Cl)ccc1I`, the growth is -28.9% (active).

For `C=C(c1ccc(OC)c(N)c1)c1cc(C)nc2ccccc12`, the growth is 9.03% (active). The same measure, in the same setting: the figure for `CNC(=O)c1cccc(N2CCc3c2ccc(NC(=O)Nc2ccc(N4CCN(C)CC4)c(C(F)(F)F)c2)c3F)c1` is -79.8% (active); for `COc1ccc([C@H]2C(C(=O)c3ccc(Cl)cc3)C3(N[C@@H]2c2ccccc2)C(=O)Nc2ccc(Br)cc23)cc1` (some centres undefined) it is -7.25% (active).

Values taken from PubChem BioAssay (NCI).
